Assay outcomes (PubChem)
aSyn 5UTR act – Activators working through SNCA 5'UTR binding (MLPCN). alpha-synuclein 5'UTR reporter, activators screen. activity score, % (tested at 7.5 µM), hits read low. 7.1% of 300,000 active; in the data active means activity score below about -60%
Hits are given with their value. A selection follows.

`CC1CCCN(C(=S)Nc2ccc(Nc3ccccc3)cc2)C1` (configuration not stated) gave aSyn 5UTR act -123.2.
Screening O=C(c1ccc(-c2ccccc2Cl)o1)N1CCN(S(=O)(=O)c2cccs2)CC1 returned aSyn 5UTR act -113.7.
Cc1nc(N)nc(N)c1/C=C/C(C)(C)c1ccc(Cl)cc1 was read as aSyn 5UTR act inactive.
Screening O=C(COc1ccc(Cl)cc1Cl)NCc1ccco1 returned aSyn 5UTR act -64.
For COCCOC(=O)c1[nH]c2c(c1C)C(=O)C(C(=O)OC)C(C)C2 (configuration not stated) the results were aSyn 5UTR act -87.7.
`O=C(c1cccs1)N1CCC(c2ccccc2)C1` (configuration not stated) gave aSyn 5UTR act -139.8.
Screening CCCCc1ccc(-c2nc(N)n[nH]2)cc1 returned aSyn 5UTR act -100.
`CCN(CC(=O)Nc1ccc2c(c1)OCCO2)C(=O)c1ccc(C(F)(F)F)cc1` gave aSyn 5UTR act -62.5.
Cc1cc(/C=C2\NC(=S)N(C)C2=O)ccc1N1CCCC1 was read as aSyn 5UTR act -206.
O=C(/C=C/c1cccc(F)c1)Nc1nccs1 was read as aSyn 5UTR act -209.
Cc1cc(C(=O)NNC(=S)NC(=O)/C=C/c2ccccc2Cl)n[nH]1 was read as aSyn 5UTR act -94.
`O=C(NCc1ccco1)Nc1ccc2nsnc2c1` gave aSyn 5UTR act -76.2.
For Cn1c(NC(=O)/C=C/c2c(F)cccc2Cl)cc(=O)n(C)c1=O the results were aSyn 5UTR act -172.
For Cc1cc2nc(-c3ccc(SCc4ccc(C#N)cc4)nc3)[nH]c2cc1C the results were aSyn 5UTR act -105.
`COc1ccc(-c2csc(N3CCSCC3)n2)cc1` gave aSyn 5UTR act -225.
For CC(C)CSc1nnc2c3ccccc3n(C)c2n1 the results were aSyn 5UTR act -75.
COc1ccccc1OCC(=O)Nc1cccc(-c2nnc(-c3ccco3)o2)c1 was read as aSyn 5UTR act -87.5.
For COc1ccc(-n2c(O)c(/C=N/Nc3nc(C)cc(C)n3)c3ccccc3c2=O)cc1OC the results were aSyn 5UTR act inactive.
For O=C(CNC(=O)c1ccccc1C(=O)O)c1ccccc1 the results were aSyn 5UTR act -127.
For CC(=O)Nc1ccccc1C(=O)C(=O)Nc1ccc(F)c(Cl)c1 the results were aSyn 5UTR act -123.1.
C=CCn1c(C)cc(-c2csc(NC(=O)C3=COCCO3)n2)c1C was read as aSyn 5UTR act -89.4.
For COc1ccc(C(=O)Nc2cc(Cl)ccc2Cl)c(OC)n1 the results were aSyn 5UTR act -91.
`CC(=O)Nc1cc(-c2ccc(F)cc2)[nH]n1` gave aSyn 5UTR act -76.9.
CCN(CC)c1ccc(/C=N/NC(=O)c2nnn(-c3nonc3N)c2C(C)C)c(O)c1 was read as aSyn 5UTR act inactive.
For CC(=O)Nc1ccc(S(=O)(=O)Nc2nc3ccccc3nc2Nc2ccc3ccccc3c2)cc1 the results were aSyn 5UTR act -133.
`Cc1cccc(-c2cc3nc4c(c(N5CCOCC5)n3n2)CCCC4)c1` gave aSyn 5UTR act -113.8.
`O=C(NCCc1ccccc1)c1cnc2ccccn2c1=O` gave aSyn 5UTR act -72.6.
O=S(=O)([N-]c1nc2ccccc2nc1-[n+]1ccc(-c2ccncc2)cc1)c1ccccc1 was read as aSyn 5UTR act -105.
O=C(CSc1nc2ccccc2[nH]1)c1ccc2c(c1)OCO2 was read as aSyn 5UTR act -139.9.
Screening Cn1c(SCc2cccc(F)c2)nnc1-c1cnccn1 returned aSyn 5UTR act -98.
Screening CCOc1ccc(-c2cn(-c3ccc(OC)cc3)c(SC)n2)cc1 returned aSyn 5UTR act -146.5.
CCCc1cc(C(=O)Nc2nnc(C)s2)cs1 was read as aSyn 5UTR act -115.
Screening CCOc1cc(CNc2ccc3c(c2)OCCO3)cc(Br)c1OC returned aSyn 5UTR act inactive.
Screening Cc1ccc(-n2nnc3ccccc3c2=O)cc1C returned aSyn 5UTR act -149.7.
`CCc1ccc(NC(=O)c2cnccn2)cc1` gave aSyn 5UTR act -138.
Screening O=C(O)COc1ccc(-c2nccc(-c3ccccn3)n2)cc1 returned aSyn 5UTR act inactive.
Screening CC(C)Oc1ccccc1/C=N/Nc1ccccc1[N+](=O)[O-] returned aSyn 5UTR act -209.
`O=S(=O)(c1ccc(-c2nc3ccccc3s2)cc1)N1CCCC1` gave aSyn 5UTR act -117.9.
For Cc1c(Cl)cccc1N=Cc1ccc([N+](=O)[O-])s1 the results were aSyn 5UTR act -89.
For CCOC(=O)c1sc(NC(=O)Nc2ccccc2Cl)cc1C the results were aSyn 5UTR act -95.
For COc1ccc(NC(=S)NC(=O)C2CCCCC2)cc1 the results were aSyn 5UTR act -86.
For COc1ccc(NC(=O)n2ncc3c(C)cccc32)cc1 the results were aSyn 5UTR act -88.
`S=C(Nc1ccc(Cl)cc1Cl)NC1CCCCC1` gave aSyn 5UTR act -126.7.
For Cc1ccc(S(=O)(=O)CCC(=O)N(CCN2CCOCC2)c2nc3ccccc3s2)cc1 the results were aSyn 5UTR act -75.
For COc1ccc(C2CC(c3ccccc3)=NN2C(=O)c2cccs2)cc1 (configuration not stated) the results were aSyn 5UTR act -92.
`C/C(=N\NC(=O)c1ccncc1)c1cccc(NC(=O)c2ccc(C(C)(C)C)cc2)c1` gave aSyn 5UTR act -123.
Screening O=[N+]([O-])c1ccc(Cl)c(/C=N/n2c(-c3ccncc3)n[nH]c2=S)c1 returned aSyn 5UTR act -77.7.
`COC(=O)c1sc(NC(=S)NC(=O)c2ccccc2F)nc1C` gave aSyn 5UTR act -151.8.
Screening Cc1ccc(NCC(=O)N/N=C\C(Br)=C\c2ccccc2)cc1 returned aSyn 5UTR act -65.0.
COc1ccc2cc(/C=C/C(=O)c3ccco3)c(Cl)nc2c1 was read as aSyn 5UTR act -78.
For COc1ccc(C2=NCN(c3ccc(C)cc3)C(=S)N2)cc1 the results were aSyn 5UTR act -138.
Screening O=C(Nc1nccs1)c1ccc(Br)cc1 returned aSyn 5UTR act -161.
O=C(CCc1ccccc1)Nc1nc2c(F)cc(F)cc2s1 was read as aSyn 5UTR act -99.
Screening O=C(Nc1ccc2nc(-c3ccc(Br)o3)[nH]c2c1)c1ccco1 returned aSyn 5UTR act -105.6.
For O=C(Nc1cccc([N+](=O)[O-])c1)c1ccc2ccccc2c1O the results were aSyn 5UTR act -127.7.
`C/C(=N\NC(=O)c1cc(O)ccc1O)c1cccc(NC(=O)c2ccc(Cl)cc2)c1` gave aSyn 5UTR act -99.
COc1cccc2cc(-c3ccnc(N)n3)oc12 was read as aSyn 5UTR act -80.
For COc1ccc(NC(=O)c2ccc3ccccc3n2)cc1S(=O)(=O)N1CCCCC1 the results were aSyn 5UTR act -122.
Screening Nc1ncn([C@H]2C[C@H](O)[C@@H](CO)O2)c(=O)n1 returned aSyn 5UTR act -924.7.
Cc1ccc(NC(=O)Cc2noc3ccccc23)nc1 was read as aSyn 5UTR act -69.2.
For Cc1ccsc1/C=N/Nc1nc2ccccc2s1 the results were aSyn 5UTR act -148.
For O=C(Nc1nc2ccccc2[nH]1)C1CCCC1 the results were aSyn 5UTR act -80.
For O=C(Nc1ccccn1)c1ccc(Cl)s1 the results were aSyn 5UTR act -129.
`O=C(OCc1csc(-c2ccccc2)n1)c1ccccc1O` gave aSyn 5UTR act -149.
`O=C(Nc1ccc(NC(=O)c2cccs2)cc1)c1ccccc1` gave aSyn 5UTR act -140.4.
